Results reported in the supplement of paper PMC11732987, “Enantioselective OTUD7B fragment discovery through chemoproteomics screening and high-throughput optimisation” (Communications Chemistry, 2025).

Assays:
Experiment in all cases: log2 ratio of Biotin-Ahx-Ub-VS probe labelling (fragment/DMSO); higher = less target engagement (more negative = stronger competition), active = hit call of the paper (q ≤ 0.05, log2 ratio ≤ -1)
Conditions in all cases: compound concentration: 200 uM; treatment time: 3 h
USP42 = biological target: T1, USP42 (UniProt Q9H9J4)
T1 sequence (whole entry): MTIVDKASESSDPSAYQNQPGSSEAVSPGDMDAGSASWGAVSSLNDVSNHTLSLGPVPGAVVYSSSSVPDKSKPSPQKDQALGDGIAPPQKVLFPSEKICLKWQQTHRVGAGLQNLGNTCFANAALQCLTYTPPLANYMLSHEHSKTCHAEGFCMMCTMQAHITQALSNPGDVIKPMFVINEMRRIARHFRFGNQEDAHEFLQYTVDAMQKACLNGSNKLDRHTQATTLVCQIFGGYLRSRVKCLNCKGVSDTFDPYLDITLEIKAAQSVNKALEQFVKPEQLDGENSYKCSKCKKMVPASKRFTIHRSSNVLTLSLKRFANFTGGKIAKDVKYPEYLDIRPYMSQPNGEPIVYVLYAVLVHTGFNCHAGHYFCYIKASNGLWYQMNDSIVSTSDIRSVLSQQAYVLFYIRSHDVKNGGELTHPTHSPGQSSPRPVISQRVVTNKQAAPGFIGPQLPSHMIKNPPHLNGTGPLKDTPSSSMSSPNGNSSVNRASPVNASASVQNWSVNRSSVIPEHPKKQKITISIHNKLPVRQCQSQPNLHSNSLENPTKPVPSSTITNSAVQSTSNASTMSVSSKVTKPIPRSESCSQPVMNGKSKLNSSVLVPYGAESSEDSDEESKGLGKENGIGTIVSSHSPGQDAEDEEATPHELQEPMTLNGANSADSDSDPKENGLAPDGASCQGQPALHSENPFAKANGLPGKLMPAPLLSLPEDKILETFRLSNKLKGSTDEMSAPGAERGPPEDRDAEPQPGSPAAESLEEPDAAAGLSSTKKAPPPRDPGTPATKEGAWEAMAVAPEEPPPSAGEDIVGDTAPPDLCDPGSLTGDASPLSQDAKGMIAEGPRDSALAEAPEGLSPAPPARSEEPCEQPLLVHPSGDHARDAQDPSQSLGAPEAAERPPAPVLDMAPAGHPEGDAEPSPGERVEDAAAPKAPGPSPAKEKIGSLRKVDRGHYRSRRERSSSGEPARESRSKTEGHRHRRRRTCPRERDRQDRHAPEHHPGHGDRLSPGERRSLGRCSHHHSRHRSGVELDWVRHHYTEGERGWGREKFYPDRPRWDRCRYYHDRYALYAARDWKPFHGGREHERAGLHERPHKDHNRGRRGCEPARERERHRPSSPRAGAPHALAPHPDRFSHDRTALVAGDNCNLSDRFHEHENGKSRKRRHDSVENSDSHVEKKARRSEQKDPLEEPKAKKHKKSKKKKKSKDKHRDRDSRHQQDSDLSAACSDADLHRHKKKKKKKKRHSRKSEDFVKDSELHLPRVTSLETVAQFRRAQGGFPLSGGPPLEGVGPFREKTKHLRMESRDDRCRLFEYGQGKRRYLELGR
In short: (§1)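 Labelled DUBs were enriched with NeutrAvidin, digested with LysC and trypsin, and run by diaPASEF LC-MS/MS. The labelling used Biotin-Ahx-Ub-VS at 0.5 µM final for 1 h on HEK293T lysate (495 µg per sample) previously treated in triplicate with fragment at 200 µM or vehicle for 3 h. Values are average log2 fragment/vehicle ratios by unpaired t-test on global-median-normalised Spectronaut quantities of proteins with ≥2 unique peptides.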

USP46 = USP46 (UniProt P62068)
In short: as §1

USP47 = biological target: T2, USP47 (UniProt Q96K76)
T2 sequence (whole entry): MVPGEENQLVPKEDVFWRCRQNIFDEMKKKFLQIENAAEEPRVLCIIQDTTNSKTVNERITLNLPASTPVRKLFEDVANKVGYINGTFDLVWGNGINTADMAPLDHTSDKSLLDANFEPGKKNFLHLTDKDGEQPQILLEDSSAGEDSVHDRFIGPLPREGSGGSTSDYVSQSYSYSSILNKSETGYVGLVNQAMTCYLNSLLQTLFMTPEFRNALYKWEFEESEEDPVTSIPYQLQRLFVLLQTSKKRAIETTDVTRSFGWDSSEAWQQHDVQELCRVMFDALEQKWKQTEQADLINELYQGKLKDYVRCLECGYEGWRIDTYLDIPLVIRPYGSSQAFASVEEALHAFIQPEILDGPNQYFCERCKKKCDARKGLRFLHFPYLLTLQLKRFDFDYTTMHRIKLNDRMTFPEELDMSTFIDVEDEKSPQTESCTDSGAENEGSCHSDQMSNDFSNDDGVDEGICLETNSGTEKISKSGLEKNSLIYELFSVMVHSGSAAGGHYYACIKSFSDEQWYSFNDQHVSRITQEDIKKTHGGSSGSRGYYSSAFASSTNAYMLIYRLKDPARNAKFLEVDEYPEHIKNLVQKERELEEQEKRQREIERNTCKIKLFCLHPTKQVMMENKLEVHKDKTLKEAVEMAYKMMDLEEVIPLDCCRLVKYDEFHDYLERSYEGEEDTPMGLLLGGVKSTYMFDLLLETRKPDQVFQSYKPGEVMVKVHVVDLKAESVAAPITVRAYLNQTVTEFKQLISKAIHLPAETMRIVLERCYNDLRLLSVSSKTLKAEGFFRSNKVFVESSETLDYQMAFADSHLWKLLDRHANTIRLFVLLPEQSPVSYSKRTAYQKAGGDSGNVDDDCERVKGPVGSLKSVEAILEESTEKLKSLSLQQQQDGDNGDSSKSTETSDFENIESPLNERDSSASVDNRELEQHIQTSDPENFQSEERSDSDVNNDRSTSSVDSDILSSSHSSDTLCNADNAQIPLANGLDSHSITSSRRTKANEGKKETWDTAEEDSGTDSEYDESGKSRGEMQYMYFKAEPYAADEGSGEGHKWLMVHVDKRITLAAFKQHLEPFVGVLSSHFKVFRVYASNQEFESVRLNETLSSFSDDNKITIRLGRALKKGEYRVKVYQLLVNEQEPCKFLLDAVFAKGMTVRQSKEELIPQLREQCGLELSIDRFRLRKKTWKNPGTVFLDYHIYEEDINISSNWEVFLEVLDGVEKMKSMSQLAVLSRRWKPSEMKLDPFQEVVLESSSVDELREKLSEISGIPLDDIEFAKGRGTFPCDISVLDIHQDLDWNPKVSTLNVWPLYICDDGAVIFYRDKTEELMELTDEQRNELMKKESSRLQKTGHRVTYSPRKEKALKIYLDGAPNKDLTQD
In short: as §1

USP48 = biological target: T3, USP48 (UniProt Q86UV5)
T3 sequence (whole entry): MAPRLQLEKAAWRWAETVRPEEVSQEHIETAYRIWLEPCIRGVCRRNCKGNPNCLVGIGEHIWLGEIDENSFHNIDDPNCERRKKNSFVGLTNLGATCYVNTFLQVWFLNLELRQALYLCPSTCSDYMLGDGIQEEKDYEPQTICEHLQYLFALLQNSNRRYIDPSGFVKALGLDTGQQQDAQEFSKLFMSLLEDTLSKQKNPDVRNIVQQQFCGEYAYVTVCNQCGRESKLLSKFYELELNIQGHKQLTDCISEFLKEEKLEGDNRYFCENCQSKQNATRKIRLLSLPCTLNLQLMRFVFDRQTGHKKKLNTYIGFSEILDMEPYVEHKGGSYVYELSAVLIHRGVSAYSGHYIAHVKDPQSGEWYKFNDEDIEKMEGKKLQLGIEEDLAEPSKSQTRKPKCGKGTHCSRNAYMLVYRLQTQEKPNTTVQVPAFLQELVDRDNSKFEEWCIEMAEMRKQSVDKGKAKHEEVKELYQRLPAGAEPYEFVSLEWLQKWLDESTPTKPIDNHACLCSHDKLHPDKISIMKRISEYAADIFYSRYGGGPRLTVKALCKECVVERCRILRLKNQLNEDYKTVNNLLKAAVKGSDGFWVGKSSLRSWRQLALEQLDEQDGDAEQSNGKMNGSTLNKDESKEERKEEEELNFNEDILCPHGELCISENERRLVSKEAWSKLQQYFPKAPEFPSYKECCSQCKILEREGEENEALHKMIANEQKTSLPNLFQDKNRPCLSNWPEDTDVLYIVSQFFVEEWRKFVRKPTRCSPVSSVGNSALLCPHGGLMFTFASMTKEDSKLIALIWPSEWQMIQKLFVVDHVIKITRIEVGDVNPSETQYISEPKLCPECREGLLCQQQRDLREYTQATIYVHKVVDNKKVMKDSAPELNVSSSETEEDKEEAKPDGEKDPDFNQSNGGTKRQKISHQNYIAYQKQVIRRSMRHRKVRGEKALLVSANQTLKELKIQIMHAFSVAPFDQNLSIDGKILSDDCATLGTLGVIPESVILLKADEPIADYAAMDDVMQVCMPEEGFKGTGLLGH
In short: as §1

USP5 = biological target: T4, USP5 (UniProt P45974)
T4 sequence (whole entry): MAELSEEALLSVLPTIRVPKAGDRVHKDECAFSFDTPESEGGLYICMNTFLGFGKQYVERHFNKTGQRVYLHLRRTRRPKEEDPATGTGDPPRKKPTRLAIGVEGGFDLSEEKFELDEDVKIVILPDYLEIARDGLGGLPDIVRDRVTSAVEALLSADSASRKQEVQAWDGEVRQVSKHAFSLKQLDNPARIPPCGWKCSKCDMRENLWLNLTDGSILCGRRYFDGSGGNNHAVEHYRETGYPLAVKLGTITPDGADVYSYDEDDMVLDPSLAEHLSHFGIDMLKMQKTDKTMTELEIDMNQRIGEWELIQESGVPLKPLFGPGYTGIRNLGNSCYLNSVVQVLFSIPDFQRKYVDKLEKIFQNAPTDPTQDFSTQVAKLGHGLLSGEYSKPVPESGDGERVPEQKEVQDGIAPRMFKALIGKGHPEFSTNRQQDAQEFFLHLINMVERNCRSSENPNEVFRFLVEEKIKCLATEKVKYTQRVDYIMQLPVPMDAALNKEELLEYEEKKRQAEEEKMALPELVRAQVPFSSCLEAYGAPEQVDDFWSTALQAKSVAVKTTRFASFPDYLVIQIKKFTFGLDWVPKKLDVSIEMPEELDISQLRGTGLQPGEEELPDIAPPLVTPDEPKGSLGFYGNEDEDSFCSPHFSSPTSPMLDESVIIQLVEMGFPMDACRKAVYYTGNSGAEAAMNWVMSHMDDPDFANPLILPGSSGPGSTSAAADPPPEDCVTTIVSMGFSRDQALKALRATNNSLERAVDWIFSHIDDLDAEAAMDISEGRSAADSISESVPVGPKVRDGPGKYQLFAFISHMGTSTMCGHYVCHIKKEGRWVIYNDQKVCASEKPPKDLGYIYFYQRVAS
In short: as §1

USP54 = USP54 (UniProt Q70EL1)
In short: as §1

USP7 = USP7 (UniProt Q93009)
In short: as §1

USP8 = biological target: T5, USP8 (UniProt P40818)
T5 sequence (whole entry): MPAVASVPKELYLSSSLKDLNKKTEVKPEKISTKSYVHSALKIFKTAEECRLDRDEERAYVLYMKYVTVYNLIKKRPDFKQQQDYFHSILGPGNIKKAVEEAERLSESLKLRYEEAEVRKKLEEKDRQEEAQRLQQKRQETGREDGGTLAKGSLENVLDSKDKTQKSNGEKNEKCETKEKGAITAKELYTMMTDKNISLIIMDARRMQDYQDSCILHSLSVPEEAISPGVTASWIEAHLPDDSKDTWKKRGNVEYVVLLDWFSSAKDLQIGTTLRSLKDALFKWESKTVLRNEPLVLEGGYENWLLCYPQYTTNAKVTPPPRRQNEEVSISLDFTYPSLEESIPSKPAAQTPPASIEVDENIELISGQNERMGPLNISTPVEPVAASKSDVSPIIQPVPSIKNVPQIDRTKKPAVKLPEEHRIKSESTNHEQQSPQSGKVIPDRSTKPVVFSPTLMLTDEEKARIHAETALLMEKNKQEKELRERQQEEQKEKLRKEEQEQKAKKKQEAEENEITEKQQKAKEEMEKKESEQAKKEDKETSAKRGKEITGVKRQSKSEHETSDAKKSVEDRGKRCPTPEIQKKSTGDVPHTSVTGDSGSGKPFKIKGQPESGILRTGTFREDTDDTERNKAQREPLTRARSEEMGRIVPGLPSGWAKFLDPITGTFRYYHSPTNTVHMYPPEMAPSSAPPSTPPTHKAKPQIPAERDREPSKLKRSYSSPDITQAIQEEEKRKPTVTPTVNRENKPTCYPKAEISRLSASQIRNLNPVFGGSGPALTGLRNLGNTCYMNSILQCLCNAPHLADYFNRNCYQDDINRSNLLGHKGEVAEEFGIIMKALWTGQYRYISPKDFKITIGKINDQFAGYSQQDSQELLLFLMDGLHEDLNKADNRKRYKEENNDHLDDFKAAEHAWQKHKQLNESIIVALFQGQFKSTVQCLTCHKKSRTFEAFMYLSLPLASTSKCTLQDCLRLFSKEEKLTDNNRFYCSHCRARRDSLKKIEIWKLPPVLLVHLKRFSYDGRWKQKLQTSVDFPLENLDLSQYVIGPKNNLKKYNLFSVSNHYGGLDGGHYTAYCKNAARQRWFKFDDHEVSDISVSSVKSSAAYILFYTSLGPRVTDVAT
In short: as §1

USP9X = USP9X (UniProt Q93008)
In short: as §1

UniProt O00487 = biological target: UniProt O00487
In short: as §1

Measured: log2 ratio of Biotin-Ahx-Ub-VS probe labelling

Sequence of USP9X (Q93008 whole entry): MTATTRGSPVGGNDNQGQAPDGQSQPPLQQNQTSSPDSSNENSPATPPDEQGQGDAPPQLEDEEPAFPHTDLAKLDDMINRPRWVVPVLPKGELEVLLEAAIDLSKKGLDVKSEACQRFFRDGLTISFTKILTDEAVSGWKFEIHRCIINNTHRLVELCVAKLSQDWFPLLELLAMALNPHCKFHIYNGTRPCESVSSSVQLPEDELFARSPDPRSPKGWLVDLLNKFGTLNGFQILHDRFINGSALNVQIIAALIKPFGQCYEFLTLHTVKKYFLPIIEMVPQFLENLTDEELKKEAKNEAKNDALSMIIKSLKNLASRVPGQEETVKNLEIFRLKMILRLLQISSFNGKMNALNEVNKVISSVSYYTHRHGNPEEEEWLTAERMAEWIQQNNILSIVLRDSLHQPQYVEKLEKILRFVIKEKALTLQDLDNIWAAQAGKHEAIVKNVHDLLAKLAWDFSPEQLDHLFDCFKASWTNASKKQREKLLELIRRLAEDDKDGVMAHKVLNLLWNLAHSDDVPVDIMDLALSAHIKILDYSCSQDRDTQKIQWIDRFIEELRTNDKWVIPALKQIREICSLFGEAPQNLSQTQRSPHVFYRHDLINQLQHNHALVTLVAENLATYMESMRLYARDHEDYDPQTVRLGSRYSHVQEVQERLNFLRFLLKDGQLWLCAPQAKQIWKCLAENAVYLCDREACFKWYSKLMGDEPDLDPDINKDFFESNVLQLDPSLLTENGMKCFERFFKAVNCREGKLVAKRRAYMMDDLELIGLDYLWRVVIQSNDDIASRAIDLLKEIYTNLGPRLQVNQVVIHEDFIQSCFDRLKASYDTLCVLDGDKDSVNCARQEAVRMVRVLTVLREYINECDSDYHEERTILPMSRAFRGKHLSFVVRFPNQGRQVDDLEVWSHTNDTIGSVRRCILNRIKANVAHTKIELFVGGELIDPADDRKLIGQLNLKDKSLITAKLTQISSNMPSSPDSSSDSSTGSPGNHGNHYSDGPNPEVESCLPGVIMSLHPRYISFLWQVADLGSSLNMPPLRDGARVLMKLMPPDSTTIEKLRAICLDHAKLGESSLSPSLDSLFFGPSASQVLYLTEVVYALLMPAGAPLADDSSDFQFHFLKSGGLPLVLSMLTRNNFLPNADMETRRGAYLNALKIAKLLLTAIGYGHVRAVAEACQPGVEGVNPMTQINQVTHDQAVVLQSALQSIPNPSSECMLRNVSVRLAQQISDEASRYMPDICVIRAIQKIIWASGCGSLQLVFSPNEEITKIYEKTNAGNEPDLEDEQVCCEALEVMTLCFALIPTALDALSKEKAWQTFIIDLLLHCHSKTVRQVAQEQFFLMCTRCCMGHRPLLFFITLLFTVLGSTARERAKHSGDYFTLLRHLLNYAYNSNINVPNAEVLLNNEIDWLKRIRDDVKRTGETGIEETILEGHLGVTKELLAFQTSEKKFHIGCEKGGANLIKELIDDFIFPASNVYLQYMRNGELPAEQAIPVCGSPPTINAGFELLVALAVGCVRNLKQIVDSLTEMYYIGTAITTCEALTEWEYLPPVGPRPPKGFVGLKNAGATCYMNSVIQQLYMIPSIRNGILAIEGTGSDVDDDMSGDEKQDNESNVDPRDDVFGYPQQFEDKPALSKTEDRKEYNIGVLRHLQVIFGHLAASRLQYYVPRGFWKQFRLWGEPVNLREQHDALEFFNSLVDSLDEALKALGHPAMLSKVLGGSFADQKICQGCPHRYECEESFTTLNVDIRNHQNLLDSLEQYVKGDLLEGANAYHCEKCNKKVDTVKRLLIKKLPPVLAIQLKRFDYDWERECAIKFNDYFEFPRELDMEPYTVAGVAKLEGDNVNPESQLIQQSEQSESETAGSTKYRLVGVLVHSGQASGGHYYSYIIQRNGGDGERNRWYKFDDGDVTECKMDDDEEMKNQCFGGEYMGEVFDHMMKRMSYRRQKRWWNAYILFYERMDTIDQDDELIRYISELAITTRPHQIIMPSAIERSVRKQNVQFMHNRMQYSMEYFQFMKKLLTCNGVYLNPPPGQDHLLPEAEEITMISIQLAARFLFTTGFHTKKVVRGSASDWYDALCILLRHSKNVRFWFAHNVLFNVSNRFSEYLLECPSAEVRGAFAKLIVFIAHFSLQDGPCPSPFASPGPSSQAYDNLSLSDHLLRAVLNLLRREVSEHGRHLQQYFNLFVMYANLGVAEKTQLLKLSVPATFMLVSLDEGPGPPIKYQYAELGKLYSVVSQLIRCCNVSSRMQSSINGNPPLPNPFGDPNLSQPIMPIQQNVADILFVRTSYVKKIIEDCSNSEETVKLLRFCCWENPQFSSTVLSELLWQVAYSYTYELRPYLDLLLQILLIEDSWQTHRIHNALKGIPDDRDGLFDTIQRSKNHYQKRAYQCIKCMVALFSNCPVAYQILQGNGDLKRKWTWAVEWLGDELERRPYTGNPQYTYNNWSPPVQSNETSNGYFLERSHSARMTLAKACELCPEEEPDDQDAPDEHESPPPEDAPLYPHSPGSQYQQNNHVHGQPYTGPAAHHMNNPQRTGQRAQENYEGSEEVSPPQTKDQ
Sequence of USP54 (Q70EL1 whole entry): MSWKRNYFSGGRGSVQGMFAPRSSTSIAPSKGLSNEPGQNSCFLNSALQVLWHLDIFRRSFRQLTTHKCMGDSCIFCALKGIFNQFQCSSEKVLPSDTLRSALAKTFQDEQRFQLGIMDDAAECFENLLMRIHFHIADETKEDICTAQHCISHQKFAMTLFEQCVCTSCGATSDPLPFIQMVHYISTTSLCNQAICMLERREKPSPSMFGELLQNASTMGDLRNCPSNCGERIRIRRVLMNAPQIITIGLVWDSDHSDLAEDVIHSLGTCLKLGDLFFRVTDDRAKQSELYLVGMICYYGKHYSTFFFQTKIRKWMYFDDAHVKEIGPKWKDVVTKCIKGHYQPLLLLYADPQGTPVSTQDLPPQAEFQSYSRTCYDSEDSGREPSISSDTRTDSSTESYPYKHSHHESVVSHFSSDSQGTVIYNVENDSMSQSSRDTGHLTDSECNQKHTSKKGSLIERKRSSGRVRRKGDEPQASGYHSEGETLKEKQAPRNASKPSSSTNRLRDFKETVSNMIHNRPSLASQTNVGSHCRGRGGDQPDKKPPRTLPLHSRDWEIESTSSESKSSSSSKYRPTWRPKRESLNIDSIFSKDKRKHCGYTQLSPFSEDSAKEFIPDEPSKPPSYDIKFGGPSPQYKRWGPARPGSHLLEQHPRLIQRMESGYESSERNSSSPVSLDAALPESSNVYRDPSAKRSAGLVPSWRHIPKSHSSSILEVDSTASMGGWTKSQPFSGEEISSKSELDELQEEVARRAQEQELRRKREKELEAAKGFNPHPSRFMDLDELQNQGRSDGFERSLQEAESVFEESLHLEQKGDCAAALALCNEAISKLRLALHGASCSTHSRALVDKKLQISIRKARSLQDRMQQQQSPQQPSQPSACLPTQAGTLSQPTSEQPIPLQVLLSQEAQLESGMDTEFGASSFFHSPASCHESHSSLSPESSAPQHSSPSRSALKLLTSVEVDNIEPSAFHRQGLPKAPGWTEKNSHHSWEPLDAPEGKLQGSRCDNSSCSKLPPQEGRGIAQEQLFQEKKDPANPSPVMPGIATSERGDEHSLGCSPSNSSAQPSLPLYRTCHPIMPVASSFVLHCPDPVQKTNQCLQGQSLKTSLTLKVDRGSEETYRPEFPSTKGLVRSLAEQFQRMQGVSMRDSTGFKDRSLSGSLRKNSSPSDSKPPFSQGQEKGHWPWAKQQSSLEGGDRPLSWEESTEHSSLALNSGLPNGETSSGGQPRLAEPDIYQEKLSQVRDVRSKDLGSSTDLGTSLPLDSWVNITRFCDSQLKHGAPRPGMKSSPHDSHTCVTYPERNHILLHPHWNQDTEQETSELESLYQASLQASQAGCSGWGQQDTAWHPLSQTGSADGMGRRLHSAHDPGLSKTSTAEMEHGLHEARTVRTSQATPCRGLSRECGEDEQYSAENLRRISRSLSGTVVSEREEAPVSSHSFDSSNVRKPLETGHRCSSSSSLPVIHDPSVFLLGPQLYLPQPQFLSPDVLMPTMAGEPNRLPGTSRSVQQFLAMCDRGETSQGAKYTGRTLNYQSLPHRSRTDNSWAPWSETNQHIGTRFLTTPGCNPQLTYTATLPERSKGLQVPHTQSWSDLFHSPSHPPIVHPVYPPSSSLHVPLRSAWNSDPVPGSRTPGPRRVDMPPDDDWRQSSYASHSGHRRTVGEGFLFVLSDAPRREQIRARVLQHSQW
Sequence of USP46 (P62068 whole entry): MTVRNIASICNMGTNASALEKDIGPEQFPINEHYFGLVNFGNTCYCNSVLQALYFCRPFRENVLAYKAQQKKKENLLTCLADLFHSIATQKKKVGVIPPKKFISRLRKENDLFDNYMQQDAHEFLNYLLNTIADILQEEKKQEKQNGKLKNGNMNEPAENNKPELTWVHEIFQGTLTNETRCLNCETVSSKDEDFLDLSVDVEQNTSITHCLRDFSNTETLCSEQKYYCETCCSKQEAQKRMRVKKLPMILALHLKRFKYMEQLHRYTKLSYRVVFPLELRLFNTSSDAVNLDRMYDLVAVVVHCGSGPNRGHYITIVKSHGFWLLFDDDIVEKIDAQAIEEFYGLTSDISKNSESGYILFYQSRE
Sequence of UniProt O00487 (O00487 whole entry): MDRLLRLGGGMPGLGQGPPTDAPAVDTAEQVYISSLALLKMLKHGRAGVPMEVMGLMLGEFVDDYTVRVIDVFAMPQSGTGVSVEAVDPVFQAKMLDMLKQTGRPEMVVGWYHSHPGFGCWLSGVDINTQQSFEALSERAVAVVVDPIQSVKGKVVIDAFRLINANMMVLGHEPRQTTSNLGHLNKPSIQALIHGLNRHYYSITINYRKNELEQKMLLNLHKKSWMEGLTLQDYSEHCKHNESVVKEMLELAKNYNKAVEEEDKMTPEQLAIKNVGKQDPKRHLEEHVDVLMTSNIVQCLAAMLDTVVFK

Cc1ccc(C)c(NC(=O)CCl)c1
inactive: USP42 0.248 | USP46 -0.456 | USP47 -0.823 | USP48 -0.558 | USP5 -0.353 | USP54 -0.00643 | USP7 -0.537 | USP8 -0.263 | USP9X -0.374 | UniProt O00487 -0.102
